Activity calls are given as the source filed them. How the calls were made is not given here.
Test: inhibitors of hydroxyurea-induced Chk1 phosphorylation, primary screen, imaging, HeLa, phospho-Chk1 antibody, percent positive cells (AID 1186)
Settings: hydroxyurea-induced phospho-Chk1 immunofluorescence imaging, higher = more signal

SMILES	z-score
CCCC[C@H]1OB(O)C[C@H]2C1=C(COc1ccccc1)C[C@H]1C(=O)C=CC(=O)[C@H]12	-0.177 (inactive)
COCCOC(=O)N1C(=O)[C@@]2(c3ccccc31)[C@H](C(=O)N1CCN(c3ncccn3)CC1)[C@H]1C(=O)O[C@H](c3ccccc3)[C@H](c3ccccc3)N1[C@@H]2c1ccccc1OCCO	-0.356 (inactive)
COC(=O)[C@@]1(Cc2ccccc2)[C@H]2c3cc(C(=O)N(C)C)n(CCO)c3C[C@H]2CN1C(=O)c1ccccc1	0.736 (inactive)
[N-]=[N+]=Nc1ccccc1[C@@H]1OC(c2ccc(OCCCO)cc2)=N[C@]1(Cc1ccccc1)C(=O)NCCN1CCOCC1	-0.437 (inactive)
COc1cc(C(O)C2C=CC3C(=O)N(c4ccccc4)C(=O)C3N2Nc2ccccc2)cc(OC)c1OC (stereo unspecified)	-0.153 (inactive)
C=CCC(OC(C)=O)[C@@H]1[C@@H](N(Cc2ccc(-c3ccccc3)cc2)C(=O)c2cccc3ccccc23)c2cc(OCCCO)ccc2N1C(=O)Cc1ccc(OC)cc1 (stereo partly specified)	-0.066 (inactive)
Cc1ccc(N2C(=O)c3ccccc3[C@](C)(C(=O)NCCCN(C)C)[C@@H]2c2ccc(CO)cc2)nc1	-0.229 (inactive)
CCOC(=O)C[C@H]1[C@H](OC(=O)Cc2ccc3c(c2)OCO3)[C@@H](NC(=O)Cc2ccc(OC)cc2)c2cc(OCCCO)ccc2N1C(=O)Cc1ccc(OC)cc1	-1.33 (inactive)
O=C1N(CCS(=O)(=O)c2ccccc2)c2ccccc2C[C@]12N=C(c1ccc(OCCCO)cc1)O[C@@H]2c1ccccc1	-0.36 (inactive)
C=CCOC(=O)[C@@H]1[C@H]2C(=O)O[C@H](c3ccccc3)[C@H](c3ccccc3)N2[C@H](c2ccc(OCCOC(=O)[C@H]3C[C@H]4C(=O)N5CCC[C@H]5C(=O)N4[C@H]3c3cccc(OCCO)c3)cc2)[C@@]12C(=O)Nc1ccc(I)cc12	-0.479 (inactive)
COc1ccc([Si](C)(C)[C@H]2[C@H](CC(=O)N3Cc4ccccc4C[C@H]3CO)O[C@@]3(C(=O)N(c4ccccc4)c4ccccc43)[C@@H]2C)cc1	-0.447 (inactive)
CCN(CC)c1ccc(N2CC=CC34O[C@@H]5C=CCCOC(=O)C5[C@H]3C(=O)N(C(C)CO)[C@@H]4C2=O)cc1 (stereo partly specified)	1.74 (inactive)
COCCOC(=O)N1C(=O)[C@@]2(c3cc(C#CC4(O)CCCCCC4)ccc31)[C@H](c1ccc(O)cc1)N1[C@H](c3ccccc3)[C@H](c3ccccc3)OC(=O)[C@H]1[C@@H]2C(=O)N1CCCCCCC1	-0.0596 (inactive)
COC(=O)[C@@]1(Cc2ccc(F)cc2)[C@H]2c3cc(C(=O)N(C)C)n(C)c3C[C@H]2CN1C(=O)c1ccccc1	0.707 (inactive)
O=C(NC1CC1)[C@@H]1c2ccccc2C(=O)N(Cc2cc(C(F)(F)F)cc(C(F)(F)F)c2)[C@H]1c1ccc(CO)cc1	-0.129 (inactive)
COc1ccc(C(O)C2C=CC3C(=O)NC(=O)C3N2Nc2ccc(Cl)cc2Cl)c2ccccc12 (stereo unspecified)	-0.0602 (inactive)
O=C(NCCN1CCOCC1)[C@@H]1c2ccccc2C(=O)N(Cc2ccccc2C(F)(F)F)[C@H]1c1ccc(CO)cc1	0.126 (inactive)
CN(C)CCCCNC(=O)[C@H]1C[C@H]2C(=O)N3CCC[C@H]3C(=O)N2[C@H]1c1cccc(OCCO)c1	-0.322 (inactive)
COc1ccc(CCNC(=O)[C@@H]2c3ccccc3C(=O)N(Cc3ccccc3OC)[C@H]2c2ccc(CO)cc2)cc1	-0.0274 (inactive)
CC(C)OC(=O)CC(=O)CC(O)c1cccc([N+](=O)[O-])c1 (stereo unspecified)	-0.242 (inactive)
CCOC(=O)C[C@H]1[C@H](OC(=O)c2cc3ccccc3oc2=O)[C@@H](NC(=O)CC(C)C)c2cc(OCCCO)ccc2N1C(=O)Cc1ccc(OC)cc1	0.372 (inactive)
CC1=C([C@H](O)CCc2ccccc2)[C@H](CO)n2c(=O)n(-c3ccccc3)c(=O)n2C1	-0.773 (inactive)
CC(C)(C)N1CC=CC23O[C@@H]4C=CCCOC(=O)C4[C@H]2C(=O)N(CCCCCCO)[C@@H]3C1=O (stereo partly specified)	-0.327 (inactive)
CCCCCC1=C2CNC(CC(C)C)(C(=O)OC)C=C2C(C)C1=O (stereo unspecified)	1.32 (inactive)
O=C1C=C(c2ccccc2)C(=O)C2=C1CC([C@H]1Oc3ccccc3S(=O)(=O)N3CCC[C@@H]13)=CC2	0.079 (inactive)
O=C1C[C@@](C(=O)O)(c2ccc([N+](=O)[O-])cc2)[C@@H](c2ccc(CO)cc2)N1C1CCCCC1	-0.119 (inactive)

From PubChem BioAssay
